Drawing on the supplement of paper PMC9262897, “Low-cost anti-mycobacterial drug discovery using engineered E. coli” (Nature Communications, 2022), this text covers growth for 20 compounds.

Where a name gives a salt, the structure may show the parent alone. ± gives the standard deviation of the averaged measurements.

One assay concerns E. coli TESEC Mtb DapB. Nature of the assay: growth (OD600 after 10 h); higher = more growth (less inhibition). Particulars: arabinose induction (level): High; compound 0.1 mM; raw OD600 reference: median of DMSO wells […], cell-free background 0.041. The protocol: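 TESEC E. coli strains in which the native enzyme is deleted and replaced by arabinose-inducible Mtb Asd, DapB, CysH or TrpD, each grown in its selective medium. Strains were screened against the Prestwick library at 0.1 mM and 1% DMSO in 384-well format at low and high arabinose induction. Growth is read as OD600 after 10 h in triplicate.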
`CN1[C@@H]2CC[C@H]1C[C@@H](OC1c3ccccc3CCc3ccccc31)C2` [Deptropine citrate] came in with a growth of 0.0744 ± 0.011.
Consider `O=c1[nH]c2ccccc2n1C1CCN(CCCC(c2ccc(F)cc2)c2ccc(F)cc2)CC1` [Pimozide], for which the growth is 0.186 ± 0.015.
`c1ccc2c(c1)OCC(C1=NCCN1)O2` (stereo not given) [Idazoxan hydrochloride] displayed a growth of 0.183 ± 0.017.
Same read-out and setting: with `CC(C)c1c(CN(C)C(C)Cc2ccccc2)n(C)n(-c2ccccc2)c1=O` (stereo not given) [Famprofazone] the figure was 0.202 ± 0.0043; with `CN1C[C@H](CNC(=O)OCc2ccccc2)C[C@@H]2c3cccc4c3c(cn4C)C[C@H]21` [Metergoline], 0.048 ± 0.0011; with `CN(C)[C@@H]1C(=O)C(C(N)=O)=C(O)[C@@]2(O)C(=O)C3=C(O)c4c(O)cccc4[C@@](C)(O)[C@H]3[C@H](O)[C@@H]12` [Oxytetracycline dihydrate], 0.0531 ± 0.00076.
Take `C[C@]12CCC(=O)C=C1CC[C@@H]1[C@@H]2C(=O)C[C@]2(C)C(=O)CC[C@@H]12` [Adrenosterone]: the growth worked out at 0.202 ± 0.007.
Compound `CNCC(O)c1ccc(O)cc1` (racemic) [(+,-)-Synephrine] returned a growth of 0.227 ± 0.021.
`CCCC(C)(COC(N)=O)COC(=O)NC(C)C` (stereo not given) [Carisoprodol] had a growth of 0.155 ± 0.0092.
Consider `CN(C)C(=O)Oc1cc(OC(=O)N(C)C)cc(C(O)CNC(C)(C)C)c1` (stereo not given) [Bambuterol hydrochloride], for which the growth was 0.193 ± 0.02.
Still for that read-out and setting: under `CCC1=C[C@H]2CN3CCc4c([nH]c5ccccc45)[C@](C(=O)OC)(C2)[C@H]13` [Catharanthine] stands 0.167 ± 0.0065; under `O=P1(N(CCCl)CCCl)NCCCO1` (stereo not given) [Cyclophosphamide], 0.205 ± 0.019.
Regarding `Cc1cccc(C)c1NC1=NCCCS1` [Xylazine], the growth stood at 0.209 ± 0.016.
With `C#C[C@]1(O)CC[C@H]2[C@@H]3CCC4=CC(=O)CC[C@]4(C)[C@H]3CC[C@@]21C` [Ethisterone], the growth came to 0.179 ± 0.0098.
Regarding `CN1C(=O)CCS(=O)(=O)C1c1ccc(Cl)cc1` (stereo not given) [Chlormezanone], the growth amounted to 0.193 ± 0.0088.
As for `C=C(C)[C@@H]1[C@H]2OC(=O)[C@@H]1[C@]1(O)C[C@H]3O[C@]34C(=O)O[C@H]2[C@]14C` [Picrotoxinin], the growth is 0.197 ± 0.0075.
`C[C@]12CCC(=O)C=C1C=C[C@@H]1[C@@H]2CC[C@@]2(C)[C@H]1CC[C@@]2(O)CCC(=O)O` [Canrenoic acid potassium salt] returned a growth of 0.196 ± 0.012.
With `C#CCN(C)[C@H](C)Cc1ccccc1` [Selegiline hydrochloride], the growth was determined as 0.222 ± 0.018.
The compound `COc1cc([C@@H]2c3cc4c(cc3[C@H](O)[C@H]3COC(=O)[C@H]23)OCO4)cc(OC)c1OC` [Podophyllotoxin] came in with a growth of 0.212 ± 0.012.
For the compound `C=C1CC[C@@]2(O)[C@H]3Cc4ccc(O)c5c4[C@@]2(CCN3CC2CC2)[C@H]1O5` [Nalmefene hydrochloride], the growth worked out at 0.194 ± 0.028.

Staying with this assay, now noted: arabinose induction (level): Low; compound 0.1 mM; raw OD600 reference: median of DMSO wells 0.227, cell-free background 0.041.
Regarding `CN1[C@@H]2CC[C@H]1C[C@@H](OC1c3ccccc3CCc3ccccc31)C2` [Deptropine citrate], the growth is 0.069 ± 0.01.
Same read-out and setting: under `O=c1[nH]c2ccccc2n1C1CCN(CCCC(c2ccc(F)cc2)c2ccc(F)cc2)CC1` [Pimozide] stands 0.227 ± 0.035; under `c1ccc2c(c1)OCC(C1=NCCN1)O2` (stereo not given) [Idazoxan hydrochloride], 0.228 ± 0.021; under `CC(C)c1c(CN(C)C(C)Cc2ccccc2)n(C)n(-c2ccccc2)c1=O` (stereo not given) [Famprofazone], 0.236 ± 0.04.
Still for that read-out and setting: under `CN1C[C@H](CNC(=O)OCc2ccccc2)C[C@@H]2c3cccc4c3c(cn4C)C[C@H]21` [Metergoline] stands 0.0468 ± 0.00083.
In the case of `CN(C)[C@@H]1C(=O)C(C(N)=O)=C(O)[C@@]2(O)C(=O)C3=C(O)c4c(O)cccc4[C@@](C)(O)[C@H]3[C@H](O)[C@@H]12` [Oxytetracycline dihydrate], the growth worked out at 0.0536 ± 0.0012.
`C[C@]12CCC(=O)C=C1CC[C@@H]1[C@@H]2C(=O)C[C@]2(C)C(=O)CC[C@@H]12` [Adrenosterone] registered a growth of 0.225 ± 0.032.
Compound `CNCC(O)c1ccc(O)cc1` (racemic) [(+,-)-Synephrine] yielded a growth of 0.232 ± 0.042.
The compound `CCCC(C)(COC(N)=O)COC(=O)NC(C)C` (stereo not given) [Carisoprodol] had a growth of 0.191 ± 0.015.
`CN(C)C(=O)Oc1cc(OC(=O)N(C)C)cc(C(O)CNC(C)(C)C)c1` (stereo not given) [Bambuterol hydrochloride]: the growth worked out at 0.211 ± 0.025.
Same read-out and setting: with `CCC1=C[C@H]2CN3CCc4c([nH]c5ccccc45)[C@](C(=O)OC)(C2)[C@H]13` [Catharanthine] the figure was 0.1738 ± 0.0015; with `O=P1(N(CCCl)CCCl)NCCCO1` (stereo not given) [Cyclophosphamide], 0.216 ± 0.029; with `Cc1cccc(C)c1NC1=NCCCS1` [Xylazine], 0.226 ± 0.022.
In the case of `C#C[C@]1(O)CC[C@H]2[C@@H]3CCC4=CC(=O)CC[C@]4(C)[C@H]3CC[C@@]21C` [Ethisterone], the growth came out at 0.219 ± 0.02.
With `CN1C(=O)CCS(=O)(=O)C1c1ccc(Cl)cc1` (stereo not given) [Chlormezanone], the growth is 0.207 ± 0.011.
Take `C=C(C)[C@@H]1[C@H]2OC(=O)[C@@H]1[C@]1(O)C[C@H]3O[C@]34C(=O)O[C@H]2[C@]14C` [Picrotoxinin]: the growth came to 0.216 ± 0.0066.
In turn, `C[C@]12CCC(=O)C=C1C=C[C@@H]1[C@@H]2CC[C@@]2(C)[C@H]1CC[C@@]2(O)CCC(=O)O` [Canrenoic acid potassium salt] yielded a growth of 0.211 ± 0.031.
In turn, `C#CCN(C)[C@H](C)Cc1ccccc1` [Selegiline hydrochloride] gave a growth of 0.219 ± 0.0087.
Compound `COc1cc([C@@H]2c3cc4c(cc3[C@H](O)[C@H]3COC(=O)[C@H]23)OCO4)cc(OC)c1OC` [Podophyllotoxin] had a growth of 0.261 ± 0.027.
The compound `C=C1CC[C@@]2(O)[C@H]3Cc4ccc(O)c5c4[C@@]2(CCN3CC2CC2)[C@H]1O5` [Nalmefene hydrochloride] displayed a growth of 0.226 ± 0.027.
